Abeta yeast res: restores growth of yeast expressing A-beta42 peptide; AID 1347071; actives 0.063% (n = 410,000); Potency, µM (top dose mostly 46.1 µM), most hits filed as activators; yeast expressing A-beta42, growth rescue, OD600, 48 h; response scale: 0% DMSO, 100% iron-clioquinol control; note: nearly all actives have a fitted effect of over 55% in size
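Yeast growth medium received pinned compounds, then yeast cells expressing toxic A-beta were added; plates incubated at 30 C for 48 hr. Growth read as absorbance at 600 nm, normalized to DMSO and equimolar FeCl3 plus clioquinol controls.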
aSyn yeast inh: inhibitors of alpha-synuclein toxicity in yeast | Yeast expressing alpha-synuclein, growth rescue, BacTiter-Glo, 24 h | Potency, µM (series often up to 46.1 µM), for inactives: at the top dose growth rescue (activation), hits mostly activators | AID 652106 | actives 0.14% (n = 370,000); note: % of control where 0% means no effect; nearly all actives have a fitted effect of over 65% in size
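Rescue of yeast growth: cells expressing toxic alpha-synuclein, induced in galactose at OD600 0.02, incubated with compound 24 h at 30 C. ATP luminescence quantified growth; inhibitors of toxicity appear as activators.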
FUS suppressor: FUS proteinopathy suppression in yeast. S. cerevisiae FUS-expressing, growth rescue, OD600, 24 h. Potency, µM (top dose mostly 76.6 µM), actives largely listed as activators. actives 0.24% (n = 390,000). AID 1347120;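 note: plate controls were DMSO vehicle for no effect and reference control for full effect; nearly all actives have a fitted effect of over 55% in size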
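Read-out: OD at 600 nm after 24hr at 30C, reporting rescue of FUS-induced yeast toxicity. Cells at OD 0.005 in galactose (2%) minimal medium; compounds tested in a dilution series; CP55940 titration from 92uM final as control.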
TDP-43 yeast inh: rescues yeast growth from TDP-43 toxicity; Potency, µM (titrated, usually from 46.1 µM), for inactives: at the top dose growth rescue (activation), hits mostly activators; actives 1.8% (n = 410,000); TDP-43 expressing yeast growth rescue, BacTiter-Glo, 24 h; AID 652104; note: % of control where 0% means no effect; nearly all actives have a fitted effect of over 50% in size
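Yeast cells expressing TDP-43 under galactose induction are exposed to compounds for 24 hr at 30 deg C. BacTiter-Glo luminescence measures growth, so protective compounds score as activators.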
* marks the source's active call; other numbers are inactive results; i = inactive; ? = inconclusive; / = no result given; [ ] = remark or other dose. This is a sample that favours compounds with a hit; in the whole collection about 2.1% have one here. Calls come from the whole dose curve; as a rule, active = well fitted curve in the direction sought with a large enough effect; inconclusive = small, poorly fitted or top-dose-only effect, or another doubt; inactive = no such curve, though single readings can be large; an effect the other way counts as inactive or inconclusive. Potency is the fitted concentration of half-maximal effect.

SMILES | Abeta yeast res | aSyn yeast inh | FUS suppressor | TDP-43 yeast inh
O=C(Cc1ccc(Br)cc1)NO | / | -2% | / | /
Cn1nnc2c(NCc3ccc(Cl)cc3)ncnc21 | i | / | i | 11µM*
Cc1sc2ncnc(N(C)C3CCCCC3)c2c1C | i | 5% | i | 16µM*
Cc1ccc(NC(=O)c2c(C)oc3ncnc(N4CCCCC4)c23)c(C)c1 | i | / | i | 13%
COc1ccc(C=CC(=O)c2ccc(OC)c(OC)c2O)cc1OC | i | ? | i | 13µM*
Cc1ccc(-c2nnn3c2nc(Cl)c2ccccc23)cc1 | i | -17% | i | 5%
Fc1ccc(-c2nc3ccc(Cl)cn3c2Cc2cccc(Cl)c2)cc1 | i | -1% | i | 25%
COc1ccc(Cl)cc1-n1cc(-c2ccccc2)nc1SCC(=O)Nc1ccc(C)cc1 | i | / | i | 0%[9.22 µM]
CCCc1ccc(C(C)NC(=S)NC2CCCCC2)cc1 (stereo not given) | 11µM* | -15% | i | 11%
COc1ccc(-n2ncc3c(NC(C)C)ncnc32)cc1 | i | -1% | i | ?
COc1cc(/C=C(/C#N)C(=O)c2c(C)[nH]c3ccccc23)ccc1OCC#N | i | -12% | i | 5%
O=C(N/N=C/c1ccncc1)NC12CC3CC(CC(C3)C1)C2 | i | -8% | i | 15%
COc1cccc(NCc2nnc(SC(C(=O)N(C)C)c3ccccc3)n2C2CCCCC2)c1 (stereo not given) | / | 6% | / | /
COc1ccc(C(=O)OCN2C(=O)c3ccccc3C2=O)cc1 | i | ? | i | 10µM*
CCCn1nc(C(=O)N2CCN(S(=O)(=O)c3ccc(C)c(C)c3)CC2)c2ccccc2c1=O | i | -40% | ? | 35µM*
COc1ccccc1-c1cc(NC(C)=O)c2ncc(-c3ccccc3)n2c1 | i | 25% | i | ?
Cc1ccc(-c2nc3sc(CCNC(=O)c4ccc(Br)o4)c(C)n3n2)cc1 | i | / | ? | 18µM*
COc1ccccc1CCNC(=O)c1ccc(Br)s1 | i | 12% | i | 14µM*
COc1ccc(-c2nc3ccccc3n2Cc2ccc(C(C)C)cc2)cc1 | i | 1% | i | 22µM*
Cn1cc(Cl)c(/C(N)=N/OC(=O)c2ccccc2C(F)(F)F)n1 | i | 3% | i | 20µM*
CCC(=O)NC(=S)NNC(=O)c1ccc(OC)cc1 | 10µM* | 10µM* | i | 20%
CCC(C)c1ccc(NC(=S)NCCn2cc(Cl)cn2)cc1 (stereo not given) | i | 0% | i | 0%
Cc1cc(Nc2cccc(C(F)(F)F)c2)nc2ccc(NC(=O)c3cncc(Br)c3)cc12 | i | / | ? | 14%
CCOC(=O)C1CCN(C2=NC(=O)/C(=C/c3ccc(OC)c(OC)c3)S2)CC1 | i | 0% | i | ?
CC(C)CCn1c(=O)c2sccc2n2c(CCCC(=O)NC(C)C)nnc12 | i | / | i | -15%
SMILES | Abeta yeast res | aSyn yeast inh | FUS suppressor | TDP-43 yeast inh
C=CCSc1nnc(-c2sc(-c3ccccc3)nc2C)n1C | i | / | i | 16µM*
CCCCCCCCN1C(=O)[C@H](CC(=O)NCCCN2CCCC2=O)C[C@@]2(C(=O)OCC)CCCC=C12 | i | 7% | ? | 21%
O=C(CSc1nnc(-c2ccco2)c(-c2ccco2)n1)Nc1ccccc1 | i | -1% | 22µM* | 9%
Clc1ccc(SCc2cc(N3CCOCC3)nc(-c3ccccn3)n2)cc1 | 13µM* | 0% | i | -10%
COc1ccc(OC)c(/C=C/c2sc3ccccc3[n+]2C)c1 | / | 7% | / | /
COC(=O)c1ccc(OC(=O)CS(=O)c2ccccc2[N+](=O)[O-])cc1 (stereo not given) | i | 10% | i | 13µM*
COc1cccc(-c2nc(N3CC(C)CC(C)C3)c3ccccc3n2)c1O (stereo not given) | i | 7% | i | 13µM*
CCOc1ccc(CN(C(=O)c2cc(=O)c3cc(Cl)ccc3o2)C2CCS(=O)(=O)C2)cc1 (stereo not given) | i | / | 32µM* | -4%
Oc1ccc(CNc2ccc(C(F)(F)F)cc2F)c2cccnc12 | / | / | i | /
C=CCN1C(=O)/C(=C/c2ccc(O)c(OC)c2)S/C1=N/c1nccs1 | i | 13% | / | 22µM*
O=S(=O)(/C(=C/c1ccc(C(F)(F)F)cc1)c1nc2ccccc2[nH]1)c1ccccc1 | i | -7% | i | 10µM*
C#CCOCCOCCOCCNc1nc(N2CCN(C(=O)CCCCCCCCCCNC(=O)[C@@H](CCSC)n3cc(CCO)nn3)CC2)nc(N2CCN(C(=O)CCCCCCCCCCNC(=O)[C@@H]([C@H](C)O)n3cc(C)nn3)CC2)n1 | i | -7% | 7.9µM* | -5%
COC(=O)CCc1c[nH]c2ccc([N+](=O)[O-])cc12 | i | 11% | i | 14%
Cc1ccc(NCSc2ccc(Cl)cc2)cc1 | ? | 11% | i | 7.1µM*
C=CCNC(=O)N1CCc2[nH]c3ccc(F)cc3c2C1 | i | -1% | i | 13%
Cc1cc(C)c(C#N)c(SCc2ccc([N+](=O)[O-])cc2)n1 | i | 0% | i | 10%
C=CCC[C@@H](Cc1ccc(F)cc1)C(=O)OC[C@@H]1CCCN1C(=O)[C@H](CC=C)CC(=O)N[C@H](CO)Cc1ccccc1 | i | ? | 20µM* | ?
Cc1ccc(S(=O)(=O)N2CCCC(C(=O)Nc3c(C)n(C)n(-c4ccccc4)c3=O)C2)cc1C (stereo not given) | / | / | i | /
O=C(NCc1ccccc1Cl)c1cccc(C(F)(F)F)c1 | i | 7% | i | 35µM*
Cc1c(C2(O)CCCCC2)[nH]c2ccc(C(F)(F)F)cc12 | i | -62% | i | 3.5µM*
COc1ccc(C(C)(O)c2nc(-c3cccc(C#N)c3)cs2)cc1 (stereo not given) | i | ? | i | 7%
CCc1cc(C(=O)c2ccccc2)c(N)s1 | i | 2% | i | 11µM*
Cc1ccccc1CS(=O)(=O)c1ncc(Cl)c(C(=O)Nc2nnc(C(C)C)s2)n1 | i | / | i | 11µM*
O=C(NC1CCc2ccccc21)c1cc(-c2ccc(Cl)cc2)nc2ccccc12 (stereo not given) | / | / | i | /
O=C(CSc1nnc(-c2cccs2)o1)c1ccc2c(c1)OCO2 | / | / | i | /
O=C1CSC(c2cccc(Cl)c2Cl)N1c1ccccn1 (stereo not given) | i | 19% | i | 14µM*
CCOc1cc(-c2ccc(OC(=O)c3ccccc3F)cc2)cc(=O)c2c(C)oc(C)c12 | i | / | ? | 15%
CCc1nc2nc(C)cc(Nc3cc(C)ccc3C)n2n1 | i | / | i | 20µM*
COc1ccc(C2=CC(c3cc(Br)ccc3F)n3c(nc4ccccc43)N2)cc1 (stereo not given) | i | / | i | ?
